Results: PubChem BioAssay (Tox21)
Where “and” joins values, the source holds several entries; their conditions need not be identical. Equal entries are not always repeated. Inconclusive results are not listed. A call without a number means that no potency is given here. Some structures have more than one record in an assay (separate samples or runs), and their calls can disagree. Calls of active or inactive are those of the source. Unless noted, calls follow the shape of the dose curve; as a rule, active = well fitted curve in the direction sought with a large enough effect in the repeat runs; inconclusive = weak or mixed curves; inactive = no such curve, though single readings can be large; an effect the other way counts as inactive or inconclusive.

Experiments:
[1] = biological target: Luciferin 4-monooxygenase (Photinus pyralis) (UniProt P08659); assay: qHTS assay to identify small molecule inhibitors of firefly luciferase (AID 1224835); also: nearly all actives have a fitted effect of over 25% in size
Procedure, shortened: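 Quantitative HTS format; KM concentrations of both substrates. Purified P. pyralis FLuc activity quantified from luminescence images.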

[2] = qHTS assay to identify small molecule agonists of the constitutive androstane receptor (CAR) signaling pathway - cell viability counter screen (AID 1224836); also: nearly all actives have a fitted effect of over 45% in size
Procedure, shortened: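 Fluorescence from CellTiter-Fluor indicates live cells after 23 h exposure. The human hepatoma line expresses hCAR and a CYP2B6-2.2kb reporter. Incubation medium contains 0.75 uM PK11195 (final).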

[3] = qHTS assay to identify small molecule antagonists of the constitutive androstane receptor (CAR) signaling pathway - cell viability counter screen (AID 1224837); also: nearly all actives have a fitted effect of over 45% in size
Procedure, shortened: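 Cytotoxicity counter-screen: CellTiter-Fluor fluorescence after 23 h compound exposure (15-point qHTS) in double-stable HepG2-CYP2B6-hCAR cells, with 50 nM CITCO added.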

[4] = biological target: Nuclear receptor subfamily 1 group I member 3 (Homo sapiens) (UniProt Q14994); assay: qHTS assay to identify small molecule antagonists of the constitutive androstane receptor (CAR) signaling pathway (AID 1224838);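 also: HepG2 cells stably expressing hCAR with CYP2B6 luciferase reporter stimulated by CITCO; nearly all actives have a fitted effect of over 40% in size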
Procedure, shortened: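 Antagonism measured as luciferase signal (ONE-Glo, 30 min, room temperature) in CAR-stimulated cells: HepG2-CYP2B6-hCAR double-stable line exposed 24 hr at 37 C to compound in a 15-point series plus 50 nM CITCO.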

[5] = biological target: Nuclear receptor subfamily 1 group I member 3 (Homo sapiens) (UniProt Q14994); assay: qHTS assay to identify small molecule agonists of the constitutive androstane receptor (CAR) signaling pathway (AID 1224839); also: nearly all actives have a fitted effect of over 15% in size
Procedure, shortened: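 Stable hCAR/CYP2B6-2.2kb HepG2 line in DMEM with 10% FBS; compounds (15 concentrations) and 0.75 uM PK11195 final, 24 h at 37 C/5% CO2, then ONE-Glo luminescence after 30 min.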

[6] = qHTS assay to identify small molecule antagonists of the estrogen related receptor signaling pathway with the pleiotropic PPARgamma coactivator (PGC) from Tox21 10K library - cell viability counter screen (AID 1224840; active = well fitted cell-killing curve with a large enough effect in the repeat runs, not every such curve was filed as active; also: nearly all actives have a fitted effect of over 40% in size)
Procedure, shortened: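 Counter-screen for cytotoxicity: after 17.5 h compound exposure at 37 C, CellTiter-Fluor reagent added to PGC/ERR cells for 30 min and fluorescence read. Cells were seeded at 2,000 per well 6 h before dosing.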

[7] = qHTS assay to identify small molecule antagonists of the estrogen related receptor signaling pathway with the pleiotropic PPARgamma coactivator (PGC) from Tox21 10K library (AID 1224841; call rule not given here; also: actives are mostly falling curves and most rising ones were filed inactive; nearly all actives have a fitted effect of over 50% in size)
Procedure, shortened: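 Luminescence (One-Glo, 30 min at room temperature) after 18 h compound treatment at 37 C of PGC/ERR reporter cells plated at 2,000 cells/well and settled 6 h beforehand.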

[8] = qHTS assay to identify small molecule agonists of the estrogen related receptor signaling pathway with the pleiotropic PPARgamma coactivator (PGC) from Tox21 10K library (AID 1224842); also: nearly all actives have a fitted effect of over 15% in size
Procedure, shortened: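 PGC/ERR reporter cells (NTP line) were seeded 2,000 per well, rested 6 h at 37 C/5% CO2, then pin-dosed with compounds in DMSO for 18 h at 37 C; luciferase read by One-Glo luminescence after 30 min at room temperature.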

[9] = biological target: Thyrotropin receptor (Homo sapiens) (UniProt P16473); assay: qHTS assay to identify small molecule agonists of the thyroid stimulating hormone receptor (TSHR) signaling pathway (AID 1224843; calls by dose curve; also: nearly all actives have a fitted effect of over 45% in size)
Procedure, shortened: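 Using 15 concentrations per compound in triplicate, cAMP production was monitored in TSHR-HEK293 cells after 30 min compound incubation at RT; HTRF reagents followed, with fluorescence intensity recorded after 1 h.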

[10] = qHTS assay to identify small molecule agonists of the hypoxia (HIF-1) signaling pathway - cell viability counter screen (AID 1224844; calls by dose curve; also: nearly all actives have a fitted effect of over 50% in size)
Procedure, shortened: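 Cytotoxicity measured by CellTiter-Glo ATP luminescence in the wells also read for beta-lactamase signal. Cells were HRE-bla ME-180 (2,000/well, 0.5% dialyzed FBS), exposed to compounds for 17 h at 37C.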
Potency is read from the fitted curve at half-maximal effect.

Sequence of Nuclear receptor subfamily 1 group I member 3 (Homo sapiens) (Q14994 whole entry, looked up): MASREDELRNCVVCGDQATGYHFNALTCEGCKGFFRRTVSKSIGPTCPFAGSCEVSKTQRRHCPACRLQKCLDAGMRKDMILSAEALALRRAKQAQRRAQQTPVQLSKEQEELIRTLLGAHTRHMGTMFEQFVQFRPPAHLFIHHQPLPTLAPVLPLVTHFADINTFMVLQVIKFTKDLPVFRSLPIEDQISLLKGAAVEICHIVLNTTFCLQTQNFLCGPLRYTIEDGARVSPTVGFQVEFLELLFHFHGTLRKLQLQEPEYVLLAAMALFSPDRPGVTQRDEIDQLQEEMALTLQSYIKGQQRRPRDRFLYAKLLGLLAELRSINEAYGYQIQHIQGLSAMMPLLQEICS
Sequence of Thyrotropin receptor (Homo sapiens) (P16473 whole entry, looked up): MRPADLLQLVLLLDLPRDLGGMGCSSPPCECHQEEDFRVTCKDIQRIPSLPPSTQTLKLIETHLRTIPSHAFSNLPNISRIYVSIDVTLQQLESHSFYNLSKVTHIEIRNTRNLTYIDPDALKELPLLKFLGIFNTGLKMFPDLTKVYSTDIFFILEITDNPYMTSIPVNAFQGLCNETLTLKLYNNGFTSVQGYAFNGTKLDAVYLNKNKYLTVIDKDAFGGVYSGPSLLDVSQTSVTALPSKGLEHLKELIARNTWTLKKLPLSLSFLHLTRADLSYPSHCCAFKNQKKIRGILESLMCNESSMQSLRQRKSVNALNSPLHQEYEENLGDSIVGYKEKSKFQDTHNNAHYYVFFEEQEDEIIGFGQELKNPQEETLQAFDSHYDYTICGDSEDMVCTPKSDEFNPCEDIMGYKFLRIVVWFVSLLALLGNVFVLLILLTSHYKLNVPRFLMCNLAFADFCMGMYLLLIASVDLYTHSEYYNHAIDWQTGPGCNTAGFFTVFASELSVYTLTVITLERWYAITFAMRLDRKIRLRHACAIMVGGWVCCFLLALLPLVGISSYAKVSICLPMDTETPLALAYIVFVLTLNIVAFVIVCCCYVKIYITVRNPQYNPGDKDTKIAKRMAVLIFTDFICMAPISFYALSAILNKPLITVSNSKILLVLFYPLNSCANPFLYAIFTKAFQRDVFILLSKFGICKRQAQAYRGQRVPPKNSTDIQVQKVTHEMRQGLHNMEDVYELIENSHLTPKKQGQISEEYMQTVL
Sequence of Luciferin 4-monooxygenase (Photinus pyralis) (P08659 whole entry, looked up): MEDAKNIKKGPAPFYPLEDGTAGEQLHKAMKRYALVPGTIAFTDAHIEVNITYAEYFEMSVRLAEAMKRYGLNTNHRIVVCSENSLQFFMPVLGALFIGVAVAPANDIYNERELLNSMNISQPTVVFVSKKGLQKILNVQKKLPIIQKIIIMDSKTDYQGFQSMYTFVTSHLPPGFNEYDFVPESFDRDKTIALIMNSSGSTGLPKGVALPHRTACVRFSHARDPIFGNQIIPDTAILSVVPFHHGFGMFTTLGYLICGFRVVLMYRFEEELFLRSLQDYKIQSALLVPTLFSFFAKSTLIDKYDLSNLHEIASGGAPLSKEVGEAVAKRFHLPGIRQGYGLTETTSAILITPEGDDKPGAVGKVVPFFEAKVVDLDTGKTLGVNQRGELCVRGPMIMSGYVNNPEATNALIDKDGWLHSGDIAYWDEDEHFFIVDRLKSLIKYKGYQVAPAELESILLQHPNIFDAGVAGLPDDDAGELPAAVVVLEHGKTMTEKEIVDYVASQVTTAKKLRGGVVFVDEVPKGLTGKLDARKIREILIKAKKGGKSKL

Row | SMILES | Potency [1] | Potency [2] | Potency [3] | Potency [4] | Potency [5] | Potency [6] | Potency [7] | Potency [8] | Potency [9] | Potency [10]
1 | C=C(C#N)C(=O)OCC | inactive | inactive | inactive | inactive | inactive | inactive | inactive | inactive | inactive | inactive
2 | CN(C)c1ccc(C(=N)c2ccc(N(C)C)cc2)cc1 | 55.7 µM (active) and inactive | 24 µM (active) and 23.4 µM (active) | 24 µM (active) and 26.3 µM (active) | 52.4 µM (active) | inactive | 30.3 µM (active) and 20.9 µM (active) |  |  |  | inactive
3 | CC1=C(/C=C/C(C)=C/C=C/C(C)=C/CO)C(C)(C)CCC1 | inactive | inactive | inactive | inactive |  | inactive | inactive | inactive |  | inactive
4 | CCc1ccccc1O | inactive | inactive | inactive | inactive | inactive | inactive |  |  | inactive | inactive
5 | CNC[C@H](O)[C@@H](O)[C@H](O)[C@H](O)CO | inactive | inactive | inactive | inactive | inactive | inactive |  |  | inactive | inactive
6 | CCCCC(CC)C(=O)OCCOCCOCCOC(=O)C(CC)CCCC (stereo unspecified) | inactive | inactive | inactive | inactive | inactive | inactive | inactive | inactive |  | inactive
7 | CCCCCCOC(C)=O | inactive | inactive | inactive | inactive | inactive | inactive | inactive | inactive | inactive | inactive and 27.5 µM (active)
8 | C=C1CC[C@H](O)CC1=C/C=C1\CCC[C@]2(C)[C@@H]([C@H](C)/C=C/[C@H](C)C(C)C)CC[C@@H]12 | inactive | inactive | inactive | inactive |  | inactive |  |  | 21.5 µM (active) and 34.4 µM (active) | 43.3 µM (active) and 34.7 µM (active)
9 | C[C@@H](O)[C@H]1C(=O)N2C(C(=O)O)=C(S[C@@H]3CN[C@H](C(=O)N(C)C)C3)[C@H](C)[C@H]12 | inactive | inactive | inactive | inactive | inactive | inactive | inactive | inactive | inactive | inactive
10 | CC1CC(OC(=O)c2ccccc2O)CC(C)(C)C1 (stereo unspecified) | inactive | inactive | inactive | inactive | inactive | inactive |  |  | inactive | 48.5 µM (active) and inactive
11 | O=c1c(-c2ccc(O)cc2)coc2cc(O)ccc12 | 24.9 µM (active) and 12.6 µM (active) | inactive | inactive | inactive | 15.2 µM (active) and 10.9 µM (active) | inactive | inactive | 24.1 µM (active) and 27.3 µM (active) | inactive | inactive
12 | CCOC(=O)C1OC1c1ccccc1 (stereo unspecified) | inactive | inactive | inactive | inactive | inactive | inactive |  |  |  | inactive
13 | CCCCC(CC)COC(=O)/C=C\C(=O)OCC(CC)CCCC (stereo unspecified) | inactive | inactive | inactive |  | 61.1 µM (active) | inactive | inactive | inactive | inactive | inactive
14 | CCCCOCCO | inactive | inactive | inactive | inactive | inactive | inactive | inactive | inactive | inactive | inactive
15 | C=C1C2CCC(C2)C1(C)C (stereo unspecified) | inactive | inactive | inactive | inactive | inactive | inactive | inactive | inactive | inactive | inactive
16 | CCOC(=O)[C@H](CCc1ccccc1)N[C@@H](C)C(=O)N1Cc2ccccc2C[C@H]1C(=O)O | inactive | inactive | inactive | inactive | inactive | inactive | inactive | inactive |  | inactive
17 | O=C(O)c1ccc([N+](=O)[O-])cc1 | inactive | inactive | inactive | inactive | inactive | inactive |  |  |  | inactive
18 | CS(=O)(=O)c1ccc([C@@H](O)[C@@H](CO)NC(=O)C(Cl)Cl)cc1 | inactive | inactive | inactive | inactive | inactive | inactive |  |  |  | inactive
19 | c1ccc2[nH]cnc2c1 | inactive | inactive | inactive | inactive | inactive | inactive |  |  |  | inactive
20 | C=C(C)C(=O)OCCCCCCCCCCCC | inactive | inactive | inactive |  | inactive | inactive | inactive | inactive | inactive | inactive
21 | Clc1ccc(Cl)c(Cl)c1Cl | inactive | inactive | inactive | inactive | inactive | inactive |  |  | inactive | inactive
22 | CC1Cc2ccccc2N1NC(=O)c1ccc(Cl)c(S(N)(=O)=O)c1 (stereo unspecified) | inactive | inactive | inactive | inactive | inactive | inactive | inactive | inactive | inactive | inactive
23 | CCCCC/C=C\C/C=C\CCCCCCCC(=O)OC | inactive | inactive | inactive | inactive | inactive | inactive |  |  | inactive | inactive
24 | CCCCC(CC)COC(C)=O (stereo unspecified) | inactive | inactive | inactive |  | inactive | inactive | inactive | inactive | inactive | inactive
25 | NC(=O)/N=N/C(N)=O | 31.8 µM (active) and 25.2 µM (active) | inactive | inactive | inactive | inactive | inactive | inactive | inactive |  | inactive

Row | SMILES | Potency [1] | Potency [2] | Potency [3] | Potency [4] | Potency [5] | Potency [6] | Potency [7] | Potency [8] | Potency [9] | Potency [10]
26 | CCCCCCCCCCC=CC1CC(=O)OC1=O (stereo unspecified) | 63.6 µM (active) and 71 µM (active) | inactive | inactive | inactive | inactive | inactive |  |  | inactive | inactive
27 | OCC1CCCO1 (stereo unspecified) | inactive | inactive | inactive | inactive | inactive | inactive |  |  |  | inactive
28 | Cn1c([N+](=O)[O-])cnc1COC(N)=O | inactive | inactive | inactive | inactive | inactive | inactive | inactive | inactive |  | inactive
29 | Oc1ccc2ccccc2c1N=Nc1ccccc1 | 12.6 µM (active) and 22.4 µM (active) | 48.5 µM (active) and 30.6 µM (active) | 30.6 µM (active) | inactive | 30.6 µM (active) and 21.7 µM (active) |  |  |  | inactive | inactive
30 | Oc1ccc(OCc2ccccc2)cc1 | 31.1 µM (active) and 17.4 µM (active) | inactive | inactive | inactive | 23.8 µM (active) | inactive |  |  | inactive | inactive
31 | O=C(O)c1cc(-c2ccccc2)nc2ccccc12 | 12.8 µM (active) and 13.8 µM (active) | inactive | inactive | inactive |  | inactive | inactive |  | inactive | inactive
32 | CC(=O)Nc1ccc(C(=O)O)cc1 | inactive | inactive | inactive | inactive | inactive | inactive |  |  | inactive | inactive
33 | CCCCCCCCCCCCOCC1CO1 (stereo unspecified) | inactive | inactive | inactive | inactive | inactive | inactive | inactive | inactive | inactive | inactive
34 | CCCCCCCCC | inactive | inactive | inactive | inactive | inactive | inactive |  |  | inactive | inactive
35 | Cc1ccc(C)c(C)c1 | inactive | inactive | inactive | inactive | inactive | inactive |  |  | inactive | inactive
36 | CCCCOCCOCCOC(=O)CCCCC(=O)OCCOCCOCCCC | inactive | inactive | inactive | inactive | inactive | inactive |  |  |  | inactive
37 | CC(C)(CO)COC(=O)C(C)(C)CO | inactive | inactive | inactive | inactive | inactive | inactive | inactive | inactive | inactive | inactive
38 | Nc1nc2ncc(CNc3ccc(C(=O)N[C@@H](CCC(=O)O)C(=O)O)cc3)nc2c(=O)[nH]1 | inactive | inactive | inactive | inactive | inactive | inactive |  |  | inactive | inactive
39 | NCCNCCNCCNCCN | inactive | inactive | inactive |  | inactive | inactive | inactive | inactive | inactive | inactive
40 | O=C(Cl)c1c(Cl)c(Cl)c(C(=O)Cl)c(Cl)c1Cl | inactive | inactive | inactive |  | inactive | inactive | inactive | inactive |  | inactive
41 | OC[C@@H](O)[C@@H](O)[C@H](O)[C@@H](O)CO | inactive | inactive | inactive |  |  | inactive | inactive | inactive | inactive | inactive
42 | OC1CCCC1 | inactive | inactive | inactive |  | inactive | inactive | inactive | inactive | inactive | inactive
43 | NCc1cccc(CN)c1 | inactive | inactive | inactive |  | inactive | inactive |  |  | inactive | inactive
44 | CC1=C(CC(=O)O)c2cc(F)ccc2/C1=C\c1ccc(S(C)=O)cc1 (stereo unspecified) | inactive | inactive | inactive |  | 61.1 µM (active) and inactive | inactive |  |  | inactive | inactive
45 | CC[Si](OC(C)=O)(OC(C)=O)OC(C)=O | inactive | inactive | inactive |  | inactive | inactive |  |  | inactive | inactive
46 | O=C1O[C@H](CO)[C@@H](O)[C@H](O)[C@H]1O | inactive | inactive | inactive |  | inactive | inactive | inactive | inactive | inactive | inactive
47 | CCCCCC/C=C/CCCCCCCC(=O)O | inactive and 71 µM (active) | inactive | inactive |  | inactive | inactive |  |  | inactive | inactive
48 | C[C@@H]1O[C@@H](OC[C@H]2O[C@@H](Oc3c(-c4ccc(O)c(O)c4)oc4cc(O)cc(O)c4c3=O)[C@H](O)[C@@H](O)[C@@H]2O)[C@H](O)[C@H](O)[C@H]1O | inactive | inactive | inactive |  | inactive | inactive |  |  | inactive | inactive
49 | Oc1c(Cl)cc(Cl)c(Cl)c1Cl | inactive | inactive | inactive |  |  | inactive | 59.8 µM (active) and 54.5 µM (active) | inactive | inactive | inactive
